Several values for one entry are separate records, joined by “and”; a condition that tells them apart may be missing. Identical values can stand only once. About 10 (0.01%) of roughly 89,000 compounds were called active. Roughly 10% stayed inconclusive and do not appear here. No stated cut-off is given here; in the data, active means activity change below about -37% (passing the limit was not always enough); inconclusive means no clear call, values can overlap the other calls; tested in A549 cells. A selection follows.
Assay: blocks a specific stage of Vaccinia orthopoxvirus infection, primary screen, cell-based, single point (AID 1053133)
Settings: Vaccinia-infected cells, mCherry/Venus stage reporter fluorescence, stronger effect = lower value, concentration not given here; activity change (Venus): measured here: Venus reporter, other viral stage

SMILES | activity change (Venus) | activity change (mCherry)
CCC(=O)N1CCC2(CC1)CN(S(C)(=O)=O)[C@@H](CO)c1c2c2ccc(OC)cc2n1C | 7.75% | 14.3% (inactive)
CC(C)CC#Cc1ccc2c(c1)O[C@H](CN(C)C(=O)Cc1cccnc1)[C@H](C)CN([C@@H](C)CO)S2(=O)=O | -21.5% | -32.3% (inactive)
O=C(Cc1ccccn1)N[C@H]1CC[C@H](CCn2cc(-c3ccc(F)cc3)nn2)O[C@H]1CO | 1.48% | 5.56% (inactive)
NCC[C@@H]1CC[C@@H](NC(=O)C2CCCC2)[C@H](CO)O1 | 0.29% | -7.04% (inactive)
COc1ccc(NC(=O)Nc2ccc3c(c2)C(=O)N([C@@H](C)CO)C[C@H](C)[C@H](CN(C)S(=O)(=O)c2ccccc2)OCCCC[C@@H](C)O3)cc1 | -1.69% | -0.413% (inactive)
C[C@@H]1CN([C@H](C)CO)C(=O)c2cc(-c3ccccc3)cnc2O[C@H]1CN(C)C(=O)NC1CCCC1 | -2.73% | 1.1% (inactive)
CCC(=O)N1CCC2(CC1)CN(Cc1cc(F)ccc1F)[C@@H](CO)c1c2c2ccc(OC)cc2n1C | -2.18% | 15.8% (inactive)
O=C(C[C@H]1CC[C@@H]2[C@H](COC[C@H](O)CN2C(=O)c2ccc3c(c2)OCO3)O1)NC1CCC1 | 9.5% | 3.32% (inactive)
O=C(Nc1ccccc1F)N[C@H]1CC[C@@H](CCNS(=O)(=O)c2ccc(F)cc2)O[C@@H]1CO | -12.7% | -16.7% (inactive)
O=C(C[C@H]1C=C[C@H](NC(=O)Nc2cc(F)ccc2F)[C@H](CO)O1)Nc1ccccc1 | -0.0195% | -4.16% (inactive)
COc1ccc2c3c(n(C)c2c1)[C@@H](CO)N(C(=O)c1ccc(F)cc1)CC31CN(C(=O)c2ccc(F)cc2)C1 | -9% | -10.3% (inactive)
COc1cccc(-c2ccc(CC[C@H]3O[C@H]4CC[C@@H](CO)O[C@H]4C[C@@H]3NS(C)(=O)=O)cc2)c1 | -32% | -32.8% (inactive)
O=C(C[C@@H]1CC[C@H]2[C@@H](COC[C@H](O)CN2Cc2ccc(F)cc2)O1)N1CCc2ccccc2C1 | -6.62% | -6.87% (inactive)
CN(C)CC(=O)N1[C@H](CO)[C@@H](c2ccc(-c3cccc(C(=O)N(C)C)c3)cc2)[C@@H]1C#N | -1.53% | 8.67% (inactive)
O=C(c1ccncc1)N1C[C@H]2[C@@H](c3ccccc31)[C@H](CO)N2C(=O)Nc1ccc(F)cc1 | 5.09% | 11% (inactive)
COCC(=O)Nc1ccc2c(c1)C(=O)N(C)[C@@H]1CC[C@H](CC(=O)NCC3CC3)O[C@H]1CO2 | 3.16% | 15.4% (inactive)
O=C(c1ccncc1)N1C[C@H]2[C@@H](c3ccccc31)[C@H](CO)N2C(=O)c1ccccn1 | 2.97% | 10.6% (inactive)
COc1ccc2c3c([nH]c2c1)[C@@H](CO)N(Cc1ccccc1F)CC31CN(C(=O)C2CC2)C1 | 19.6% | 12.9% (inactive)
CCCN(C)C[C@@H]1Oc2ncc(-c3cccc(C(=O)N(C)C)c3)cc2C(=O)N([C@H](C)CO)C[C@@H]1C | 1.46% | 23.1% (inactive)
C[C@@H]1CN([C@@H](C)CO)S(=O)(=O)c2ccc(-c3ccc(F)cc3)cc2O[C@@H]1CN(C)CC1CC1 | -14.3% | -33.2% (inactive)

SMILES | activity change (Venus) | activity change (mCherry)
Cn1cnc(S(=O)(=O)N2C[C@@H]3N[C@H](C2)C3c2ccc(/C=C/c3ccccc3)cc2)c1 (stereo partly specified) | 2.7% and -14.5% | 7.98% (inactive) and -24.7% (inactive)
C[C@H](CO)N1C[C@H](C)[C@@H](CN(C)C(=O)Cc2ccncc2)Oc2ncc(C3=CCCCC3)cc2C1=O | -16% | -18.8% (inactive)
CCC(=O)N1CC2(C1)[C@H](c1ccccc1)[C@@H](CO)N2C(=O)c1ccccc1 | -1.49% | -4.89% (inactive)
COc1ccc(-c2ccc3n(c2=O)C[C@@H]2[C@@H](CO)[C@H](C(=O)Nc4ccccc4)[C@H]3N2C)cc1 | 4.65% | -0.0885% (inactive)
CO[C@H]1CN(C)C(=O)c2ccc(NC(=O)c3ccno3)cc2OC[C@@H](C)N(S(C)(=O)=O)C[C@H]1C | 16.7% | 24.5% (inactive)
Cc1ccc(F)cc1S(=O)(=O)N[C@@H]1CCN(Cc2ccc(-c3ccccc3)cc2)C1 | -24.3% | -23.2% (inactive)
C[C@@H](NC(=O)C[C@H]1C[C@@H]2c3cc(NC(=O)Nc4ccccc4F)ccc3O[C@@H]2[C@H](CO)O1)c1ccccc1 | 0.165% | 4.14% (inactive)
O=C(C[C@@H]1C[C@H]2c3cc(NC(=O)NC4CCCCC4)ccc3O[C@H]2[C@H](CO)O1)NCc1ccncc1 | 10.9% | -4.22% (inactive)
COc1ccccc1NC(=O)N(C)C[C@H]1Oc2cc(Br)ccc2S(=O)(=O)N([C@H](C)CO)C[C@@H]1C | -7.91% and 3.04% | -12.3% (inactive) and -2.64% (inactive)
O=C(C[C@@H]1CC[C@@H]2[C@H](COC[C@H](O)CN2C(=O)C2CC2)O1)NCc1ccncc1 | -2.42% | 0.733% (inactive)
COCC#Cc1ccc2c(c1)O[C@@H](CN(C)C(=O)Nc1ccccc1F)[C@H](C)CN([C@H](C)CO)S2(=O)=O | 11.6% | 9.91% (inactive)
CN1C(=O)c2cc(NC(=O)c3ccccc3)ccc2OC[C@H]2O[C@@H](CC(=O)O)CC[C@@H]21 | 4.29% | 9.5% (inactive)
O=C(c1ccccn1)N1CC2(C1)[C@H](c1ccccc1)[C@H](CO)N2C(=O)C1CCCC1 | -9.04% | -13.9% (inactive)
Cc1noc(C)c1NC(=O)N[C@@H]1CC[C@H](CC(=O)Nc2ccccc2)O[C@H]1CO | 10.3% | 4.56% (inactive)
COc1ccc2c3c([nH]c2c1)[C@@H](CO)N(C(=O)c1cccc(F)c1)CC31CN(C(C)=O)C1 | -6.3% | 16.8% (inactive)
CCC(=O)Nc1ccc2c(c1)OC[C@@H](C)N(Cc1ccccn1)C[C@H](C)[C@@H](OC)CN(C)C2=O | 5.46% | 6.05% (inactive)
C[C@@H]1CN([C@H](C)CO)S(=O)(=O)c2ccc(C#CCC3CCCC3)cc2O[C@H]1CN(C)Cc1ccc(C(=O)O)cc1 | -4.35% | 11.2% (inactive)
O=C(C[C@H]1CC[C@@H]2[C@H](COC[C@@H](O)CN2CC2CC2)O1)NCC1CC1 | 15.8% | 11.7% (inactive)
C[C@H](CO)N1C[C@H](C)[C@@H](CN(C)C(=O)Nc2ccc3c(c2)OCO3)OCCCC[C@H](C)Oc2ccc(NS(=O)(=O)c3cn(C)cn3)cc2C1=O | 3.74% | 11.2% (inactive)
CO[C@H]1CN(C)C(=O)c2ccc(NC(=O)c3cc(C)on3)cc2OC[C@@H](C)NC[C@@H]1C | 4.97% | 2.62% (inactive)

SMILES | activity change (Venus) | activity change (mCherry)
CCCc1cn(CC[C@H]2CC[C@@H](NS(=O)(=O)c3ccccc3Cl)[C@@H](CO)O2)nn1 | 1.1% | 5.97% (inactive)
CCNC(=O)[C@H]1[C@H](CO)[C@H]2Cn3c(ccc(/C=C/c4ccccc4)c3=O)[C@@H]1N2C(=O)C1CCC1 | 12.9% | 11.2% (inactive)
O=C(C[C@H]1C=C[C@@H](NC(=O)C2CCOCC2)[C@@H](CO)O1)NCC1CCCCC1 | 1.03% | 8.68% (inactive)
O=C(CC1CC1)Nc1ccc2c(c1)[C@@H]1C[C@@H](CC(=O)NC3CCCCC3)O[C@@H](CO)[C@@H]1O2 | -4.69% | -3.33% (inactive)
O=C(Nc1cc(F)ccc1F)N[C@@H]1C=C[C@@H](CC(=O)N2CCc3ccccc3C2)O[C@@H]1CO | -0.0639% | -17.7% (inactive)
C[C@H](CO)N1C[C@H](C)[C@@H](CN(C)C(=O)c2cnccn2)Oc2ncc(Br)cc2C1=O | -0.956% | 2.65% (inactive)
CCCNC(=O)N(C)C[C@H]1Oc2cc(C3=CCCCC3)ccc2S(=O)(=O)N([C@H](C)CO)C[C@H]1C | -0.298% | -6.09% (inactive)
Cc1ccccc1S(=O)(=O)N[C@H]1CC[C@H](CCn2cc(-c3ccc(F)cc3)nn2)O[C@H]1CO | -25.8% | -28.8% (inactive)
C[C@H]1CCCCO[C@H](CN(C)S(=O)(=O)c2cn(C)cn2)[C@@H](C)CN([C@@H](C)CO)C(=O)c2cc(NC(=O)C3CCCCC3)ccc2O1 | 4.42% | 9.05% (inactive)
O=C(Nc1nccs1)[C@@H]1[C@@H](CO)[C@@H]2Cn3c(ccc(-c4cccnc4)c3=O)[C@@H]2N1CC1CC1 | 2.33% | 16.6% (inactive)
COc1cccc(-c2cnc3c(c2)C(=O)N([C@H](C)CO)C[C@H](C)[C@@H](CN(C)Cc2ccc(C(=O)O)cc2)O3)c1 | 12.8% | 13.4% (inactive)
COc1ccccc1-c1cnc2c(c1)C(=O)N([C@H](C)CO)C[C@H](C)[C@@H](CN(C)C(=O)CC1CC1)O2 | -0.21% | 5.06% (inactive)
O=C(C[C@H]1CC[C@H]2[C@@H](COC[C@@H](O)CN2Cc2ccccc2F)O1)NCc1ccccc1F | 2.5% | -8.36% (inactive)
O=C(C[C@H]1CC[C@H]2[C@@H](COC[C@@H](O)CN2S(=O)(=O)c2ccc(Cl)cc2)O1)NCCN1CCCCC1 | 2.96% | 7.02% (inactive)
COCC#Cc1ccc(CC[C@H]2O[C@H]3CC[C@@H](CO)O[C@H]3C[C@H]2NC(=O)Nc2c(C)noc2C)cc1 | 12.1% | 18.6% (inactive)
CC(=O)N(C)C[C@@H]1Oc2ncc(C#Cc3ccccn3)cc2C(=O)N([C@@H](C)CO)C[C@@H]1C | 9.68% | 7.16% (inactive)
O=C(Cc1ccncc1)NCC[C@H]1CC[C@H](NC(=O)Nc2cccc(F)c2)[C@H](CO)O1 | 5.2% | 3.69% (inactive)
COc1ccc(NC(=O)Nc2ccc3c(c2)C(=O)N([C@@H](C)CO)C[C@@H](C)[C@@H](CN(C)C(=O)Nc2ccc(F)cc2)OCCCC[C@@H](C)O3)cc1 | -5.96% | 0.168% (inactive)

From PubChem BioAssay AID1053133 (Broad Institute, 2014)
